The results in this text go back to PubChem BioAssay (NCI).

Compounds without any hit were thinned out: in the full panel of roughly 83,000, 20% have a hit.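 Single-concentration screen, 48 h exposure, 96-well plates. Endpoint: percent growth. Below 10 = active.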 Values without a mark were called inactive. The source made the active and inactive calls.

Some test systems named below: HCT-15 colon; HT29 colon; SNB-75 CNS; SNB-19 CNS; U251 CNS; PC-3 prostate; SK-MEL-5 melanoma; UACC-62 melanoma; LOX IMVI melanoma; SK-MEL-28 melanoma; SK-MEL-2 melanoma; SN12C renal; UO-31 renal; TK-10 renal; ACHN renal; CAKI-1 renal; A498 renal; CCRF-CEM leukemia; MOLT-4 leukemia.
Assay in all cases: NCI-60 one-dose screen, 48 h (100 = growth as untreated, 0 = no growth, -100 = all killed)
What all share (details): 10 µM unless noted

Regarding `COc1cc(C2C=C(C)N=C3SC(C)=NN32)cc(OC)c1OC` (configuration not stated), the growth in the test on HCT-15 colon is 95.8%; in the test on HT29 colon, 102%; in the test with SNB-75 CNS, 82.5%; in the test on SNB-19 CNS, 100%; with U251 CNS it was 100%; in the test with PC-3 prostate, 95.3%. Besides, the growth with SK-MEL-5 melanoma was 101%; in the test on UACC-62 melanoma, 107%; in the test on LOX IMVI melanoma it was 96.3%; in the test on SK-MEL-28 melanoma it was 119%; in the test with SK-MEL-2 melanoma, 107%; in the test on SN12C renal, 109%. For the same molecule, the growth in the test on UO-31 renal is 72%; with TK-10 renal, 102%; in the test with ACHN renal, 103%; in the test with CAKI-1 renal, 103%; with A498 renal, 81.8%; in the test with CCRF-CEM leukemia it was 91.8%. Moreover, the growth in the test with MOLT-4 leukemia was 92.8%.
On to `Clc1cccc(Cl)c1Cn1c(-c2cncs2)nc2ccccc21`, for which the growth is 79.5% in the test on HCT-15 colon; 91.5% with HT29 colon; 83.1% in the test on SNB-75 CNS; 97.8% with SNB-19 CNS; 93.7% in the test on U251 CNS; 62.2% with PC-3 prostate. The growth with SK-MEL-5 melanoma is 58.9%; in the test on UACC-62 melanoma it was 61.2%; in the test with LOX IMVI melanoma, 85%; in the test with SK-MEL-28 melanoma, 105%; in the test with SK-MEL-2 melanoma, 73.3%; in the test on SN12C renal, 81.6%. Further, the growth in the test on UO-31 renal was 68.3%; with TK-10 renal, 85.1%; with ACHN renal it was 86.8%; in the test with CAKI-1 renal it was 66.5%; with A498 renal it was 125%; with CCRF-CEM leukemia, 85%. In addition, the growth with MOLT-4 leukemia is 62.9%.
For the molecule `O=P([O-])(O)OP(=O)([O-])O.[NH-][C@H]1CCCC[C@@H]1[NH-].[OH-].[OH-].[Pt+4]`, the growth in the test with HCT-15 colon was 102%; in the test with HT29 colon, 110%; with SNB-75 CNS it was 86.6%; in the test on SNB-19 CNS, 107%; in the test on U251 CNS it was 91.1%; with PC-3 prostate, 99.5%. The growth in the test with SK-MEL-5 melanoma was 106%; in the test with UACC-62 melanoma, 103%; with LOX IMVI melanoma it was 102%; in the test with SK-MEL-28 melanoma, 118%; with SK-MEL-2 melanoma it was 117%; in the test on SN12C renal it was 105%. In addition, the growth was 96.6% in the test with UO-31 renal; 102% with TK-10 renal; 86.3% with ACHN renal; 94.8% in the test on CAKI-1 renal; 81.7% with A498 renal; 98.4% in the test with CCRF-CEM leukemia. Further, the growth with MOLT-4 leukemia is 87.8%.
In the case of `CCn1cc(C(=O)O)c(=O)c2cc(F)c(N3CCN(S(=O)(=O)c4cccc5ccccc45)CC3)cc21`, the growth in the test on HCT-15 colon is 11.1%; with HT29 colon, 3.96% (active); in the test on SNB-75 CNS, 14.1%; in the test with SNB-19 CNS, 28.8%; in the test with U251 CNS, 14.2%; with PC-3 prostate, 7.82% (active). Further, the growth in the test with SK-MEL-5 melanoma was -46% (active); in the test with UACC-62 melanoma, 31.2%; in the test on LOX IMVI melanoma it was -39% (active); in the test on SK-MEL-28 melanoma, 59.2%; in the test on SK-MEL-2 melanoma it was 8.82% (active); in the test with SN12C renal, 11.9%. Besides, the growth with UO-31 renal was -19.7% (active); with TK-10 renal, 26%; in the test on ACHN renal, -3.57% (active); with CAKI-1 renal it was 0.945% (active); in the test on A498 renal, -0.385% (active); in the test on CCRF-CEM leukemia, 12.1%. The growth with MOLT-4 leukemia was 8.41% (active).
On to `COc1cc(Cn2c(SCC(=O)Nc3cc(OC)c(OC)c(OC)c3)nc3ccccc3c2=O)cc(OC)c1OC`, for which the growth in the test on HCT-15 colon is 89.9%; in the test on HT29 colon it was 99.5%; in the test with SNB-75 CNS it was -13.7% (active); with SNB-19 CNS, 74.8%; with U251 CNS, 52.6%; in the test with PC-3 prostate, 87.7%. In addition, the growth is 90.4% in the test on SK-MEL-5 melanoma; 84.4% with UACC-62 melanoma; 92.1% in the test on LOX IMVI melanoma; 100% in the test on SK-MEL-28 melanoma; 75.1% in the test with SK-MEL-2 melanoma; 82% with SN12C renal. The growth in the test with UO-31 renal was 80.4%; with TK-10 renal it was 67.9%; in the test on ACHN renal it was 33.4%; in the test on CAKI-1 renal, 95.5%; in the test on A498 renal, 62.4%; with CCRF-CEM leukemia, 101%. For the same molecule, in the test on MOLT-4 leukemia, the growth was 89.4%.
As to `Nc1c(C(=O)Nc2cccc(C(F)(F)F)c2)sc2nc3c(cc12)CCCCCC3`, the growth was 19.3% with HCT-15 colon; 0.128% (active) in the test on HT29 colon; -34% (active) in the test on SNB-75 CNS; 25.9% in the test with SNB-19 CNS; -18.4% (active) in the test on U251 CNS; 52.4% with PC-3 prostate. Further, the growth in the test on SK-MEL-5 melanoma was 25.8%; in the test with UACC-62 melanoma, 23.9%; with LOX IMVI melanoma it was 21.5%; in the test on SK-MEL-28 melanoma it was 10.4%; with SK-MEL-2 melanoma, 51.4%; in the test with SN12C renal it was 5.73% (active). Besides, the growth was -2.04% (active) with UO-31 renal; 5% (active) in the test with TK-10 renal; -35.6% (active) in the test with ACHN renal; 20.8% in the test on CAKI-1 renal; -28.3% (active) with A498 renal; 51% in the test on CCRF-CEM leukemia. Also, in the test on MOLT-4 leukemia, the growth is 45.6%.
With `Cc1cc(Nc2nc(C(=O)Nc3ccccc3)nc3ccccc23)n[nH]1`, the growth with HCT-15 colon is 29.5%; in the test with HT29 colon, 84.7%; in the test with SNB-75 CNS, -0.848% (active); with SNB-19 CNS it was 97.3%; with U251 CNS, 72.5%; in the test on PC-3 prostate, 51.2%. In addition, the growth in the test on SK-MEL-5 melanoma is 59.2%; in the test on UACC-62 melanoma it was 59.9%; in the test with LOX IMVI melanoma, 54%; in the test with SK-MEL-28 melanoma, 69.5%; in the test with SK-MEL-2 melanoma it was 45.3%; in the test with SN12C renal, 63%. The growth was 37.3% in the test with UO-31 renal; 58.8% with TK-10 renal; 39.9% in the test with ACHN renal; 24% in the test with CAKI-1 renal; -1.3% (active) with A498 renal; 38.1% in the test on CCRF-CEM leukemia. For the same molecule, the growth with MOLT-4 leukemia is 55.4%.
Consider `CC[C@]1(O)C[C@@H]2CN(Cc3c([nH]c4ccccc34)[C@@](C(=O)OC)(c3cc4c(cc3OC)N(C)[C@H]3[C@@](O)(C(=O)OC)[C@H](OC(C)=O)[C@]5(CC)[C@@H]6C[C@@H]6CN6CC[C@]43[C@@H]65)C2)C1`, for which the growth in the test with HCT-15 colon is 60.7%; in the test with HT29 colon, -2.26% (active); in the test on SNB-75 CNS, 10.1%; in the test with SNB-19 CNS, 51.7%; in the test on U251 CNS, 6.95% (active); in the test on PC-3 prostate it was 14%. The growth is 2.99% (active) in the test with SK-MEL-5 melanoma; 34% in the test on UACC-62 melanoma; 19.1% with LOX IMVI melanoma; 64.4% with SK-MEL-28 melanoma; 9.71% (active) in the test with SK-MEL-2 melanoma; 34.1% with SN12C renal. Also, the growth is 68.5% in the test on UO-31 renal; 55.7% in the test on TK-10 renal; 47.8% in the test on ACHN renal; 50.6% in the test on CAKI-1 renal; -8.06% (active) in the test with A498 renal; 1.15% (active) in the test on CCRF-CEM leukemia. In the test on MOLT-4 leukemia, the growth is 1.8% (active).
